We go through four molecules from PubChem BioAssay (EPA / NIEHS).

The source made the active and inactive calls. Rule for the calls: active = hit-call score of the fitted dose curve at least 0.9, where 1 is the maximum; inactive = score below 0.9.

Read-out in experiment [1]: Cyclin D2 (CCND2), CCND2 (gene 894)
Briefly: LTEA_HepaRG_CCND2: Life Technologies and Expression Analysis (LTEA) Assay for Cyclin D2 (CCND2) using HepaRG (AID 2283449).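 Note: CCND2 transcript measured by TaqMan qRT-PCR and normalised to three housekeeping genes.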 As to conditions: mRNA level, 48 h; actives raise or lower the signal. The procedure, abridged: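 Chemicals in 0.5% DMSO, eight half-log concentrations from 100 uM top, were applied in duplicate for 48 h to human HepaRG cells in serum-free induction medium. CCND2 mRNA by TaqMan qRT-PCR, normalised to ACTB/GAPDH/POLR2A; bidirectional fit versus DMSO.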

Read-out in experiment [2]: Cyclin Dependent Kinase Inhibitor 1A (CDKN1A), CDKN1A (gene 1026)
Briefly: LTEA_HepaRG_CDKN1A: Life Technologies and Expression Analysis (LTEA) Assay for Cyclin Dependent Kinase Inhibitor 1A (CDKN1A) using HepaRG (AID 2283450). The note with it: mRNA level, 48 h; actives raise or lower the signal. The procedure, abridged:
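Gain or loss of CDKN1A transcript is scored by bidirectional fitting against 0.5% DMSO vehicle. Human HepaRG cultures receive chemicals for 48 h across an 8-point series peaking at 100 uM; expression comes from qRT-PCR.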

Read-out in experiment [3]: catalase (CAT), CAT (gene 847)
Briefly: LTEA_HepaRG_CAT: Life Technologies and Expression Analysis (LTEA) Assay for catalase (CAT) using HepaRG (AID 2283452). The note with it: mRNA level, 48 h; actives raise or lower the signal. The procedure, abridged: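 HepaRG cells in serum-free induction medium, 0.5% DMSO vehicle, exposed 48 h in duplicate over 8 half-log concentrations from 100 uM. CAT mRNA measured by qRT-PCR, normalized to ACTB, GAPDH, POLR2A; bidirectional fit versus DMSO.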

Read-out in experiment [4]: flavin-containing dimethylaniline monooxygenases 3 (FMO3), FMO3 (gene 2328)
In words: LTEA_HepaRG_FMO3: Life Technologies and Expression Analysis (LTEA) Assay for flavin-containing dimethylaniline monooxygenases 3 (FMO3) using HepaRG (AID 2283453). As to conditions: mRNA level, 48 h; actives raise or lower the signal. The procedure, abridged: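 Differentiated HepaRG cells in serum-free induction medium, exposed 48 h in duplicate to 8 half-log concentrations up to 100 uM in 0.5% DMSO. FMO3 mRNA by qRT-PCR, normalized to ACTB, GAPDH, POLR2A; bidirectional fit vs DMSO.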

Read-out in experiment [5]: Cytochrome P450 (CYP1A1), CYP1A1 (gene 1543)
Briefly: LTEA_HepaRG_CYP1A1: Life Technologies and Expression Analysis (LTEA) Assay for Cytochrome P450 (CYP1A1) using HepaRG (AID 2283454). As to conditions: mRNA level, 48 h; actives raise or lower the signal. The procedure, abridged:
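Using HepaRG cultures with 0.5% DMSO as vehicle, eight-concentration exposures (max 100 uM) lasted 48 h. Transcript levels were measured by TaqMan qRT-PCR and normalized to ACTB, GAPDH and POLR2A.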

Read-out in experiment [6]: CFLAR gene, CFLAR (gene 8837)
Briefly: LTEA_HepaRG_CFLAR: Life Technologies and Expression Analysis (LTEA) Assay for CFLAR gene using HepaRG (AID 2283455). As to conditions: mRNA level, 48 h; actives raise or lower the signal. The procedure, abridged:
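Differentiated HepaRG cells in serum-free induction medium were exposed 48 h in duplicate to eight half-log concentrations up to 100 uM in 0.5% DMSO; mRNA measured by TaqMan qRT-PCR, normalized to ACTB, GAPDH, POLR2A; bidirectional fitting versus DMSO.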

Read-out in experiment [7]: Forkhead box O1 (FOXO1), FOXO1 (gene 2308)
In words: LTEA_HepaRG_FOXO1: Life Technologies and Expression Analysis (LTEA) Assay for Forkhead box O1 (FOXO1) using HepaRG (AID 2283456). The note with it: mRNA level, 48 h; actives raise or lower the signal. The procedure, abridged: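 Differentiated HepaRG cells, in serum-free induction medium with 0.5% DMSO, exposed 48 h in duplicate to 8-point half-log series from 100 uM. FOXO1 mRNA measured by TaqMan qRT-PCR, normalized to ACTB, GAPDH, POLR2A; bidirectional fit versus DMSO.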

Read-out in experiment [8]: growth arrest and DNA damage 45 (GADD45A), GADD45A (gene 1647)
In words: LTEA_HepaRG_GADD45A: Life Technologies and Expression Analysis (LTEA) Assay for growth arrest and DNA damage 45 (GADD45A) using HepaRG (AID 2283458). As to conditions: mRNA level, 48 h; actives raise or lower the signal. The procedure, abridged:
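Cells plated and cultured 48 h, switched to serum-free induction medium, then dosed for 48 h (100 uM top, half-log dilutions, 0.5% DMSO). RNA was isolated and transcript measured by Fluidigm qRT-PCR.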

Read-out in experiment [9]: Forkhead box O3 (FOXO3), FOXO3 (gene 2309)
Briefly: LTEA_HepaRG_FOXO3: Life Technologies and Expression Analysis (LTEA) Assay for Forkhead box O3 (FOXO3) using HepaRG (AID 2283459). As to conditions: mRNA level, 48 h; actives raise or lower the signal. The procedure, abridged: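 Differentiated human HepaRG cells, 48 h post-plating, exposed in duplicate for 48 h in serum-free induction medium; 8-point half-log series from 100 uM in 0.5% DMSO. FOXO3 mRNA by TaqMan qRT-PCR, normalized to ACTB/GAPDH/POLR2A; bidirectional fit versus DMSO.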

Read-out in experiment [10]: ABC Transporter (ABCB1), ABCB1 (gene 5243)
Briefly: LTEA_HepaRG_ABCB1: Life Technologies and Expression Analysis (LTEA) Assay for ABC Transporter (ABCB1) using HepaRG (AID 2283460). The note with it: mRNA level, 48 h; actives raise or lower the signal. The procedure, abridged: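 HepaRG cells exposed in duplicate for 48 h in serum-free induction medium to eight half-log concentrations up to 100 uM in 0.5% DMSO. ABCB1 mRNA quantified by qRT-PCR, normalised to ACTB, GAPDH and POLR2A; fitted bidirectionally versus DMSO.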

Read-out in experiment [11]: growth arrest and DNA damage 45 (GADD45B), GADD45B (gene 4616)
Briefly: LTEA_HepaRG_GADD45B: Life Technologies and Expression Analysis (LTEA) Assay for growth arrest and DNA damage 45 (GADD45B) using HepaRG (AID 2283461). As to conditions: mRNA level, 48 h; actives raise or lower the signal. The procedure, abridged: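 Human HepaRG monolayers receive chemicals for 48 h at eight half-log concentrations, highest 100 uM, in 0.5% DMSO. Expression is measured by TaqMan qRT-PCR and normalized to ACTB, GAPDH and POLR2A.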

Read-out in experiment [12]: ABC Transporter (ABCB11), ABCB11 (gene 8647)
Briefly: LTEA_HepaRG_ABCB11: Life Technologies and Expression Analysis (LTEA) Assay for ABC Transporter (ABCB11) using HepaRG (AID 2283463). The note with it: mRNA level, 48 h; actives raise or lower the signal. The procedure, abridged: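 Differentiated human HepaRG cells in serum-free induction medium, dosed in duplicate for 48 h. Eight-point half-log series from 100 uM in 0.5% DMSO; ABCB11 mRNA by qRT-PCR, normalized to ACTB, GAPDH, POLR2A, fitted bidirectionally versus DMSO.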

Read-out in experiment [13]: ABC Transporter (ABCC2), ABCC2 (gene 1244)
Briefly: LTEA_HepaRG_ABCC2: Life Technologies and Expression Analysis (LTEA) Assay for ABC Transporter (ABCC2) using HepaRG (AID 2283464). The note with it: mRNA level, 48 h; actives raise or lower the signal. The procedure, abridged:
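After plating and 48 h culture, HepaRG medium is replaced with serum-free induction medium and chemicals are added (8 concentrations, max 100 uM, 0.5% DMSO) for 48 h. Total RNA then undergoes qRT-PCR for ABCC2 with housekeeping normalization.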

Read-out in experiment [14]: Broad substrate specificity ATP-binding cassette transporter ABCG2 (Homo sapiens) (UniProt Q9UNQ0)
In words: LTEA_HepaRG_ABCG2: Life Technologies and Expression Analysis (LTEA) Assay for ABC Transporter (ABCG2) using HepaRG (AID 2283465). The note with it: mRNA level, 48 h; actives raise or lower the signal. The procedure, abridged: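 Differentiated HepaRG cells were exposed for 48 h in serum-free induction medium to 8 half-log concentrations, top 100 uM, in 0.5% DMSO. ABCG2 mRNA was measured by qRT-PCR, normalized to ACTB, GAPDH and POLR2A, with bidirectional fitting versus DMSO.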

Read-out in experiment [15]: ATP-citrate lyase (ACLY), ACLY (gene 47)
In words: LTEA_HepaRG_ACLY: Life Technologies and Expression Analysis (LTEA) Assay for ATP-citrate lyase (ACLY) using HepaRG (AID 2283466). The note with it: mRNA level, 48 h; actives raise or lower the signal. The procedure, abridged:
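Differentiated HepaRG cells exposed 48 h in serum-free induction medium to eight half-log concentrations up to 100 uM in 0.5% DMSO, duplicates. Transcript measured by Fluidigm TaqMan qRT-PCR, normalized to ACTB, GAPDH, POLR2A; bidirectional fit versus DMSO.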

Read-out in experiment [16]: Peroxisomal acyl-coenzyme A oxidase 1 (ACOX1) gene, ACOX1 (gene 51)
Briefly: LTEA_HepaRG_ACOX1: Life Technologies and Expression Analysis (LTEA) Assay for Peroxisomal acyl-coenzyme A oxidase 1 (ACOX1) gene using HepaRG (AID 2283467). The note with it: mRNA level, 48 h; actives raise or lower the signal. The procedure, abridged:
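HepaRG cells, plated 48 h then switched to serum-free induction medium, were exposed in duplicate for 48 h to 8-point half-log concentrations up to 100 uM in 0.5% DMSO. ACOX1 mRNA was measured by qRT-PCR, normalized to ACTB/GAPDH/POLR2A, and fitted bidirectionally versus DMSO.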

Read-out in experiment [17]: Alkaline Phosphatase, Placental (ALPP) gene, ALPP (gene 250)
In words: LTEA_HepaRG_ALPP: Life Technologies and Expression Analysis (LTEA) Assay for Alkaline Phosphatase, Placental (ALPP) gene using HepaRG (AID 2283468). As to conditions: mRNA level, 48 h; actives raise or lower the signal. The procedure, abridged: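 Using human liver HepaRG cells, chemicals are tested in duplicate over 48 h at half-log concentrations topping at 100 uM; phenobarbital 1 mM serves as induction control. ALPP mRNA change by qRT-PCR, bidirectional fit against vehicle.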

Read-out in experiment [18]: Cyclin D1 (CCND1), CCND1 (gene 595)
Briefly: LTEA_HepaRG_CCND1: Life Technologies and Expression Analysis (LTEA) Assay for Cyclin D1 (CCND1) using HepaRG (AID 2283451). As to conditions: mRNA level, 48 h; actives raise or lower the signal. The procedure, abridged:
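Expression change is measured by qRT-PCR in HepaRG cells after 48 h treatment across eight concentrations topping at 100 uM, with duplicate wells and DMSO (0.5%) serving as baseline for bidirectional fitting.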

Experiment [19] is described as follows: CEETOX_H295R_TESTO: CeeTox H295R High-throughput Steroidogenesis Assay for Testosterone (TESTO) (AID 2283457). The note with it: actives raise or lower the signal. The procedure, abridged: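 Steroidogenesis in H295R cells following OECD 456 with minor changes; 48 h exposure. Medium testosterone by HPLC-MS/MS, DMSO as baseline, with MTT viability run in parallel.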

Sequence of Broad substrate specificity ATP-binding cassette transporter ABCG2 (Homo sapiens) (Q9UNQ0 whole entry, looked up): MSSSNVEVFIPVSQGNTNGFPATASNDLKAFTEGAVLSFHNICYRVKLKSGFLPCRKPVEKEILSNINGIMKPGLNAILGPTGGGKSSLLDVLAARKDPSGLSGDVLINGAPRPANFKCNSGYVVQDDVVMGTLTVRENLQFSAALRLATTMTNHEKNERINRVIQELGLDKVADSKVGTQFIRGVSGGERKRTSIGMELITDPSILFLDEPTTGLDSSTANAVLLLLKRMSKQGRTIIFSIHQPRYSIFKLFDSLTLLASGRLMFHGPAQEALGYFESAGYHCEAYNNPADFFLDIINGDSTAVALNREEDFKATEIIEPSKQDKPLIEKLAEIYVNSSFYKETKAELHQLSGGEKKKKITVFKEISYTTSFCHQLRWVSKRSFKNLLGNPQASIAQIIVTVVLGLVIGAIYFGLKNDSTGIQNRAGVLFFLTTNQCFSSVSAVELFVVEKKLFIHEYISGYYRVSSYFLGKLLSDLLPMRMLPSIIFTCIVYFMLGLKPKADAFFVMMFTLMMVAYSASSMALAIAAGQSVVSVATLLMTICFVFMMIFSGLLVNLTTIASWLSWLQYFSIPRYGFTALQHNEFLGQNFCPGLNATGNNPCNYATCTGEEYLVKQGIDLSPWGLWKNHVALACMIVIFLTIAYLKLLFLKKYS

In the case of `CCc1nn(C2CCCCC2)c2cc(C3(C#N)CCC(C(=O)O)CC3)ccc12` (stereo unspecified), the outcome in experiment [1], in experiment [9], in experiment [11], in [13] and in experiment [16] was inactive. Moreover, the AC50 in [2] is 73.2 µM (active); in [3] it was 77.2 µM (active); in experiment [4], 83.7 µM (active); in experiment [5], 14.4 µM (active); in [6], 8.95 µM (active); in experiment [7], 86 µM (active). Further, the AC50 is 77.6 µM (active) in [8]; 12.4 µM (active) in experiment [10]; 82.8 µM (active) in experiment [12]; 13 µM (active) in [14]; 25.5 µM (active) in [15]; 50 µM (active) in experiment [17].
For `Cc1cc(C)c(O)c(C)c1`, the call in experiment [1], in [2], in [3], in experiment [4], in [6] and in experiment [7] was inactive. For the same molecule, the molecule was classed as inactive in [8], in [9], in experiment [10], in experiment [11], in experiment [12] and in experiment [14]. In addition, the molecule was classed as inactive in [16] and in experiment [17]. For the same molecule, the half-maximal activity concentration (AC50) was 50 µM (active) in [5] and 26.8 µM (active) in experiment [13].
Turning to `O=C(O)c1ccccc1C(c1ccc(O)cc1)c1ccc(O)cc1`, the call in experiment [2], in [18], in [3], in experiment [4], in experiment [5] and in experiment [6] was inactive. The molecule was classed as inactive in experiment [7], in experiment [19], in experiment [8], in [9], in [10] and in [11]. Also, the result in experiment [12], in experiment [13], in experiment [14], in [16] and in [17] was inactive.
Turning to `CC(C)(C)c1cc(C(C)(C)C)c(O)c(C(C)(C)C)c1`, the molecule was classed as inactive in [1], in experiment [2], in experiment [3], in [4], in experiment [5] and in [6]. Moreover, the molecule was called inactive in experiment [7], in experiment [8], in [9], in [10], in experiment [11] and in experiment [12]. The molecule was classed as inactive in experiment [16] and in [17]. Further, the AC50 in [13] was 50 µM (active); in experiment [14], 20.9 µM (active).
